# From the supplement of paper PMC8728848
# The entries come from a sample that favours the strongest signals as a whole.
# B1: PX14343B-bfa-546-20-546 (Bacteroides fragilis) (protein)
# chain: CDLERYPLTDLSEETFWNSESNAELALTSLYRGSLTDGVEYNPSDWWSYHGMIMMEHLSDNAFDRRGENNPFFKISSGNLTADNAFIKRYWETSYKRIGYCNRFLVGIQNSSESEKKTRMIAEARFLRATQYFYLASYFKNVPLVENVLTGEEANNVTKTSQADILKWCVTEFTAAAADLPRFSAIPAGEAGRACKQAALAFLGRTCMLQKDWKSGAKAFHDIMELGDNAINANYQELFYPSTGTSNKENIFYIQYLENYLGTGLPQHALSAKDGGWSLVNPAADLYESYEFKDGTPFSYDDPRYDPSNLGKDRDPRLDYTIYYNGAIFMGTEYKMSPDYSAAKKEKLDYTSEASRTGFMMRKYFEESTPINDVQSANGLTPVIRYAEVLLGYLECLVEDNQTITQGILDETINAVRGRASVNMPPVTEVTPAKLREIVRHERRIELAMEGIRYWDIMRWGIAHEVLSQKIWGAPYPGSTQYATTTKEVDPTGNYRWYVGKRAFRNPTDYTWPIPQSEQNINPNLRD
# Experiments:
# Experiment in all cases: glycan array binding signal (z-score within array); higher = stronger binding
# Conditions in all cases: glycan notation: IUPAC condensed, linker removed
# [1] = target: Fuc(a1-2)Gal(b1-3)GalNAc(b1-3)Gal
# Procedure, shortened: (§1)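 Negative Z-scores can be read as non-binding. The Z-score is calculated within each array and then averaged across arrays of one protein sequence at different concentrations or buffers and across linkers. Arrays, 3228 in all, were curated from the Consortium for Functional Glycomics database and kept only where the protein sequence was available.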
# [2] = target: Fuc(a1-2)Gal(b1-3)GlcNAc(b1-3)[Fuc(a1-2)Gal(b1-3)GlcNAc(b1-6)]GalNAc
# Procedure, shortened: as §1
# [3] = target: Fuc(a1-2)Gal3S(b1-4)GlcNAc
# Procedure, shortened: as §1
# [4] = target: Fuc(a1-2)Gal6S(b1-3)GlcNAc
# Procedure, shortened: as §1
# [5] = target: Fuc(a1-2)Gal6S(b1-3)GlcNAc6S
# Procedure, shortened: as §1
# [6] = target: Fuc(a1-2)Gal6S(b1-4)Glc6S
# Procedure, shortened: as §1
# [7] = target: Fuc(a1-2)[Gal(a1-3)]Gal(b1-4)GlcNAc
# Procedure, shortened: as §1
# [8] = target: Fuc(a1-2)[Gal(a1-3)]Gal(b1-4)[Fuc(a1-3)]Glc
# Procedure, shortened: as §1
# [9] = target: Fuc(a1-2)[GalNAc(a1-3)]Gal(b1-4)GlcNAc(b1-3)Gal(b1-4)GlcNAc
# Procedure, shortened: as §1
# [10] = target: Fuc(a1-2)[GalNAc(a1-4)]Gal(b1-4)GlcNAc
# Procedure, shortened: as §1
# [11] = target: Fuc(a1-3)[Gal(b1-4)]GlcNAc6S
# Procedure, shortened: as §1
# [12] = target: Gal(a1-3)Gal(b1-4)GlcNAc
# Procedure, shortened: as §1
# [13] = target: Gal(b1-3)Gal(b1-4)GlcNAc
# Procedure, shortened: as §1
# [14] = target: Gal(b1-3)GalNAc(a1-3)[Fuc(a1-2)]Gal(b1-4)Glc
# Procedure, shortened: as §1
# [15] = target: Gal(b1-3)GlcNAc(b1-2)[Gal(b1-3)GlcNAc(b1-6)]Man(a1-6)[Gal(b1-3)GlcNAc(b1-2)Man(a1-3)]Man(b1-4)GlcNAc(b1-4)GlcNAc
# Procedure, shortened: as §1
# [16] = target: Gal(b1-3)GlcNAc(b1-3)Gal(b1-4)GlcNAc(b1-3)Gal(b1-4)GlcNAc(b1-2)[Gal(b1-3)GlcNAc(b1-3)Gal(b1-4)GlcNAc(b1-3)Gal(b1-4)GlcNAc(b1-6)]Man(a1-6)[Gal(b1-3)GlcNAc(b1-3)Gal(b1-4)GlcNAc(b1-3)Gal(b1-4)GlcNAc(b1-2)Man(a1-3)]Man(b1-4)GlcNAc(b1-4)[Fuc(a1-6)]GlcNAc
# Procedure, shortened: as §1
# [17] = target: Gal(b1-3)GlcNAc(b1-3)GalNAc
# Procedure, shortened: as §1
# [18] = target: Gal(b1-4)GlcNAc
# Procedure, shortened: as §1
# [19] = target: Gal(b1-4)GlcNAc(b1-3)Gal(b1-4)GlcNAc
# Procedure, shortened: as §1
# [20] = target: Gal(b1-4)GlcNAc(b1-3)Gal(b1-4)GlcNAc(b1-3)Gal(b1-4)GlcNAc
# Procedure, shortened: as §1
# [21] = target: Gal(b1-4)GlcNAc(b1-3)[Gal(b1-4)GlcNAc(b1-6)]Gal(b1-4)GlcNAc
# Procedure, shortened: as §1
# [22] = target: Gal6S(b1-3)GlcNAc
# Procedure, shortened: as §1
# [23] = target: Gal6S(b1-3)GlcNAc6S
# Procedure, shortened: as §1
# [24] = target: Gal6S(b1-4)Glc
# Procedure, shortened: as §1
# [25] = target: Gal6S(b1-4)Glc6S
# Procedure, shortened: as §1
# [26] = target: Gal6S(b1-4)GlcNAc
# Procedure, shortened: as §1
# [27] = target: Gal6S(b1-4)GlcNAc6S
# Procedure, shortened: as §1
# [28] = target: GalNAc(b1-3)Gal
# Procedure, shortened: as §1
# [29] = target: GalNAc3S(b1-4)[Fuc(a1-3)]GlcNAc
# Procedure, shortened: as §1
# [30] = target: GalNAc6S(b1-4)GlcNAc
# Procedure, shortened: as §1
binder,measurement,setting,value
B1,glycan array binding signal (z-score),[1],-0.117
same,glycan array binding signal (z-score),[2],-0.126
same,glycan array binding signal (z-score),[3],4.47
same,glycan array binding signal (z-score),[4],2.42
same,glycan array binding signal (z-score),[5],6.35
same,glycan array binding signal (z-score),[6],0.709
same,glycan array binding signal (z-score),[7],-0.126
same,glycan array binding signal (z-score),[8],-0.124
same,glycan array binding signal (z-score),[9],-0.126
same,glycan array binding signal (z-score),[10],-0.115
same,glycan array binding signal (z-score),[11],-0.129
same,glycan array binding signal (z-score),[12],-0.122
same,glycan array binding signal (z-score),[13],-0.113
same,glycan array binding signal (z-score),[14],-0.122
same,glycan array binding signal (z-score),[15],-0.117
same,glycan array binding signal (z-score),[16],-0.113
same,glycan array binding signal (z-score),[17],-0.12
same,glycan array binding signal (z-score),[18],-0.128
same,glycan array binding signal (z-score),[19],-0.132
same,glycan array binding signal (z-score),[20],-0.113
same,glycan array binding signal (z-score),[21],-0.123
same,glycan array binding signal (z-score),[22],9.99
same,glycan array binding signal (z-score),[23],6.09
same,glycan array binding signal (z-score),[24],1.73
same,glycan array binding signal (z-score),[25],3.07
same,glycan array binding signal (z-score),[26],9.6
same,glycan array binding signal (z-score),[27],13.3
same,glycan array binding signal (z-score),[28],-0.123
same,glycan array binding signal (z-score),[29],-0.136
same,glycan array binding signal (z-score),[30],10.1
